# From PubChem BioAssay (NCATS)
# “And” between values parts separate entries of the source, which are not always exact repeats. Equal entries are not always repeated. Inconclusive results are not listed. A structure can be active in one record and inactive in another. The source made the active and inactive calls. Unless noted, calls follow the shape of the dose curve; as a rule, active = well fitted curve in the direction sought with a large enough effect; inconclusive = small, poorly fitted or top-dose-only effect, or another doubt; inactive = no such curve, though single readings can be large; an effect the other way counts as inactive or inconclusive.
# Assays:
# [1] = target: Cytochrome P450 2C9 (Homo sapiens) (UniProt P11712); assay: qHTS Assay for Inhibitors and Substrates of Cytochrome P450 2C9 (AID 883); also: nearly all actives have a fitted effect of over 60% in size; also: potency is read from the fitted curve at half-maximal effect; as to activity change, negative = inhibition: % is scaled to controls: 0 for no effect and ±100 for the full control effect
# Sequence of Cytochrome P450 2C9 (Homo sapiens) (P11712 whole entry, looked up): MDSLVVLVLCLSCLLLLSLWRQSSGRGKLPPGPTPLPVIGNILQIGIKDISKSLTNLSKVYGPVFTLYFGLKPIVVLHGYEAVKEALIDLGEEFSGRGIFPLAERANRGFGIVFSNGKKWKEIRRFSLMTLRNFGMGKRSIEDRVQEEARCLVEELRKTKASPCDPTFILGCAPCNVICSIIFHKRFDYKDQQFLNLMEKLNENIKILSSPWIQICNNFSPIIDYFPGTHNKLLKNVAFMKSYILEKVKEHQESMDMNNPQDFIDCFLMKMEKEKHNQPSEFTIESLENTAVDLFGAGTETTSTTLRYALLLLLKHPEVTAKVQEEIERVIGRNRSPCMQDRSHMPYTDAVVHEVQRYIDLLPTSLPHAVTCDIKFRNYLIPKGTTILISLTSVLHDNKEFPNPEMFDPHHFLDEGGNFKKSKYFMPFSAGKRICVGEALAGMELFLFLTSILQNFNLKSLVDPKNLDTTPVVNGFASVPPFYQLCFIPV
# How it was run: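 A luminogenic readout tracked human CYP2C9 (10nM) converting deoxyluciferin (100uM, at KM) in 25mM KPO4 during 60 min at 37C with regenerated NADPH. Values normalized to 57uM sulphaphenazole as complete inhibition.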
# [2] = target: Cytochrome P450 3A4 (Homo sapiens) (UniProt P08684); assay: qHTS Assay for Inhibitors and Substrates of Cytochrome P450 3A4 (AID 884); also: nearly all actives have a fitted effect of over 50% in size; also: potency is read from the fitted curve at half-maximal effect; as to activity change, negative = inhibition: % is scaled to controls: 0 for no effect and ±100 for the full control effect
# Sequence of Cytochrome P450 3A4 (Homo sapiens) (P08684 whole entry, looked up): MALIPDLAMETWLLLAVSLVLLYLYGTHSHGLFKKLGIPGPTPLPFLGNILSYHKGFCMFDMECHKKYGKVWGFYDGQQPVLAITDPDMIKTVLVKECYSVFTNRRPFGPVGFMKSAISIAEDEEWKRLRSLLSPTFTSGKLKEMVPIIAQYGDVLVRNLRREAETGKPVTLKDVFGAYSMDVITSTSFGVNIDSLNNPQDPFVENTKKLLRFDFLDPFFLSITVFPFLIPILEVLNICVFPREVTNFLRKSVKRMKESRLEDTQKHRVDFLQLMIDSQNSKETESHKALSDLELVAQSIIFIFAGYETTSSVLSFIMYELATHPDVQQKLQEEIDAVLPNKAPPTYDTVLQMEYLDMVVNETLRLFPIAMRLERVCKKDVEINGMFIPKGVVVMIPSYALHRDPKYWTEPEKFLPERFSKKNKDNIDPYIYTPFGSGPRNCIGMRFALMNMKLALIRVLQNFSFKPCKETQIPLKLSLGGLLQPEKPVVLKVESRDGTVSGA
# How it was run: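 Luminescent readout of luciferin produced by CYP3A4 (20 nM) dealkylation of Luciferin-PPXE, 25 uM (its KM). NADPH-driven reaction ran 60 min at RT after 10 min compound preincubation; data scaled to 57 uM ketoconazole as 100% inhibition.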
# [3] = target: Cytochrome P450 3A4 (Homo sapiens) (UniProt P08684); assay: qHTS Assay for Activators of Cytochrome P450 3A4 (AID 885); also: nearly all actives have a fitted effect of over 65% in size
# How it was run: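 CYP3A4 activity: Luciferin-PPXE O-dealkylation, 25uM substrate, 200mM KPO4, RT throughout. Read-out is luciferase luminescence; higher values reflect activation.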
# [4] = target: Cytochrome P450 2D6 (Homo sapiens) (UniProt P10635); assay: qHTS Assay for Inhibitors and Substrates of Cytochrome P450 2D6 (AID 891);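 also: luciferin methyl ether substrate demethylated by CYP2D6 with NADPH regeneration; % is scaled to controls: 0 for no effect and ±100 for the full control effect; nearly all actives have a fitted effect of over 60% in size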
# Sequence of Cytochrome P450 2D6 (Homo sapiens) (P10635 whole entry, looked up): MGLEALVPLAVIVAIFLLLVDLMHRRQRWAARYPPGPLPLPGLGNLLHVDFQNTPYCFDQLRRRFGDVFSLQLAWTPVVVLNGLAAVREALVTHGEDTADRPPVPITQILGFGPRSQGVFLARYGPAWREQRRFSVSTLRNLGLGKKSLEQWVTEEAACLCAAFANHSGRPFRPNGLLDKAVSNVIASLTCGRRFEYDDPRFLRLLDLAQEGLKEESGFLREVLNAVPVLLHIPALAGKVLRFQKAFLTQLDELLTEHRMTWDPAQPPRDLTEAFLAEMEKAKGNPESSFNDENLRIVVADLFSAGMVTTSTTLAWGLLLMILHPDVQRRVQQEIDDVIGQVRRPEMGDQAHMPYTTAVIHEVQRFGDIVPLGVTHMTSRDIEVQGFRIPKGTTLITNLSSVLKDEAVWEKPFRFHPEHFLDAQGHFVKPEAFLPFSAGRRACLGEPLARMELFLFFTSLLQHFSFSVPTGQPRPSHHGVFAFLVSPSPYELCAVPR
# How it was run: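 Luminescent read-out of luciferin formed by 5 nM human CYP2D6 demethylating 30 uM Luciferin-ME EGE (Km level) over 60 min at room temperature after NADPH regeneration addition. Data normalized to full inhibition by 1.43 uM quinidine.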
# [5] = qHTS profiling of the MIPE4 collection as inhibitors of Plasmodium falciparum (3D7) proliferation (AID 743344; call rule not given here;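 also: scaled between DMSO vehicle wells and 0.29 µM artemisinin as full inhibition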); conditions: P. falciparum 3D7 in erythrocytes, SYBR Green DNA fluorescence, 72 h; at 28.5 µM (top of the series)
# How it was run: (§1)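 Parasite DNA was quantified by SYBR Green I fluorescence (ex 485, em 535 nm) after overnight lysis in saponin/Triton buffer at room temperature. Cultures at 0.3% parasitemia and 2.5% hematocrit were first exposed to compound for 72 h at 37 C; signals were normalised to artemisinin (0.29 uM) and vehicle wells.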
# [6] = qHTS profiling of the MIPE4 collection as inhibitors of Plasmodium falciparum (DD2) proliferation (AID 743345; call rule not given here); conditions: P. falciparum Dd2 in erythrocytes, SYBR Green DNA, 72 h; at 28.5 µM (top of the series)
# How it was run: as §1
# [7] = qHTS profiling of the MIPE4 collection as inhibitors of Plasmodium falciparum (DD2) proliferation (Rep 2) (AID 743346; call rule not given here); conditions: P. falciparum Dd2 in erythrocytes, SYBR Green DNA, 72 h; at 28.5 µM (top of the series)
# How it was run: as §1
# [8] = qHTS profiling of the MIPE4 collection as inhibitors of Plasmodium falciparum (HB3) proliferation (AID 743347; call rule not given here;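 also: plate controls were DMSO vehicle wells for no effect and artemisinin wells for full effect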); conditions: P. falciparum HB3 in erythrocytes, SYBR Green DNA, 72 h; at 28.5 µM (top of the series)
# How it was run: as §1
# [9] = target: Cytochrome P450 2C19 (Homo sapiens) (UniProt P33261); assay: qHTS Assay for Inhibitors and Substrates of Cytochrome P450 2C19 (AID 899); also: nearly all actives have a fitted effect of over 60% in size; also: potency is read from the fitted curve at half-maximal effect
# Sequence of Cytochrome P450 2C19 (Homo sapiens) (P33261 whole entry, looked up): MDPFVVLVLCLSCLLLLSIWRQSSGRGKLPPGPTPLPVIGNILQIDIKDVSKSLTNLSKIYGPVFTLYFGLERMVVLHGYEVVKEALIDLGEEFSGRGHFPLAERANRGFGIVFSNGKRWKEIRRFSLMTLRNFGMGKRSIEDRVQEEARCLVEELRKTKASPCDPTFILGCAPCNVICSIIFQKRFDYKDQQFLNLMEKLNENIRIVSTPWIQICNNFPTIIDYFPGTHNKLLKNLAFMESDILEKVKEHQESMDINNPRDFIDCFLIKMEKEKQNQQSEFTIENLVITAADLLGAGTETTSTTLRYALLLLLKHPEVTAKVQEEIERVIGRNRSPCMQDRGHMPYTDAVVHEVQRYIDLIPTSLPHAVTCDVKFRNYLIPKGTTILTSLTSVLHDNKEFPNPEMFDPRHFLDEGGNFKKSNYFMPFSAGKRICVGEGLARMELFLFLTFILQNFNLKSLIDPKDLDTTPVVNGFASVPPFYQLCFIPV
# How it was run: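 NADPH-dependent conversion of Luciferin-H EGE (10uM, at KM) by 5nM enzyme in 50mM KPO4, 60 min at 37C following 10 min compound preincubation. Stopped with luciferin detection buffer; luminescence read after 20 min.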
compound,measurement,setting,value
C=C(C)C(=O)OCC1CN2C(CCC(C)C2c2ccc(Br)cc2)C(=O)O1 (stereo unspecified),Potency,[1],inactive
same,Potency,[2],3.16 µM (active)
same,"activity change, negative = inhibition",[2],-21.6% [at 11.4 µM] (inactive)
same,"activity change, positive = activation",[3],-55% [at 11.4 µM] (inactive) and -73.8% [at 11.4 µM] (inactive)
same,Potency,[4],inactive
COc1cccc([C@@H]2Oc3ccc(OC)cc3/C(=N/O[C@@H](C)CN3CCCCc4nc(C)c(C)cc43)[C@@H]2O)c1,Potency,[1],1.58 µM (active)
same,Potency,[2],3.98 µM (active)
same,"activity change, positive = activation",[3],-96.4% [at 11.4 µM] (inactive)
COc1cc(C)c2c(Oc3cccc(C(F)(F)F)c3)c(OC)cc(NCCCC(C)N)c2n1 (stereo unspecified),"parasite growth, % of DMSO control",[5],3.66%
same,"parasite growth remaining, % of DMSO control (lower = more inhibition)",[6],6.22%
same,"parasite growth, % of control (lower = inhibition)",[7],16%
same,"growth, % of control",[8],2.71%
COC(=O)NC(/C(C(=O)OC)=C(\C)NCc1ccccc1)c1cccc(C)c1 (stereo unspecified),Potency,[1],inactive
same,"activity change, negative = inhibition",[2],-22.4% [at 11.4 µM] (inactive)
COc1cccc([C@H]2Oc3ccc(OC)cc3/C(=N\O[C@@H](C)c3cn([C@H](CO)Cc4ccccc4)nn3)[C@@H]2O)c1,Potency,[1],1.58 µM (active)
same,Potency,[2],3.16 µM (active) and 3.98 µM (active)
same,"activity change, positive = activation",[3],-102% [at 11.4 µM] (inactive) and -98.9% [at 11.4 µM] (inactive)
COc1ccc(-c2ccc3c(n2)CCCN3C[C@H](O)CN2CCCc3nc(C)c(C)cc32)cc1,Potency,[1],3.98 µM (active)
CC1(C)O[C@@H]2[C@H]3OC(C)(C)O[C@]3(COS(N)(=O)=O)OC[C@H]2O1,"parasite growth, % of DMSO control",[5],103%
same,"parasite growth remaining, % of DMSO control (lower = more inhibition)",[6],93.9%
same,"parasite growth, % of control (lower = inhibition)",[7],101%
same,"growth, % of control",[8],59.9%
CCCNC(=O)OC[C@@H]1O[C@H](CCO/N=C(\C)CCN2CCc3nc(-c4ccccc4)c(-c4ccccc4)cc3C2)C=C[C@@H]1Oc1ccc(OC)cc1,Potency,[1],2 µM (active)
same,Potency,[2],3.16 µM (active)
same,"activity change, positive = activation",[3],-74.2% [at 11.4 µM] (inactive)
CC(C)CO/N=C1/[C@H]2O[C@@H]2[C@@H](O)[C@H]2[C@H]1CCn1c(=O)n(-c3ccccc3)c(=O)n12,Potency,[1],inactive
CCOC(=O)N/N=C1/C[C@@H](O)[C@@H](O)[C@@H]2[C@@H]3C(=O)N(c4cccc(Oc5ccccc5)c4)C(=O)[C@H]3CC[C@@H]12,Potency,[1],inactive
COc1ccc(OC[C@@H](CO)OC)cc1,Potency,[1],inactive
O=C1C[C@@H](O)[C@@H](O)[C@H]2[C@@H]3C(=O)N(Cc4ccccc4)C(=O)[C@@H]3CC[C@H]12,Potency,[1],inactive
COC(=O)NC(/C(C(=O)OC)=C(\C)NCc1ccccc1)c1cccc(F)c1 (stereo unspecified),Potency,[1],inactive
same,"activity change, negative = inhibition",[2],-19.8% [at 11.4 µM] (inactive)
CO/N=C\c1ccc(C(=O)N2[C@H](c3ccc(C)cc3)[C@@H](C)CC[C@H]2C(=O)OC)cc1,Potency,[1],2.51 µM (active)
same,Potency,[2],3.16 µM (active)
same,"activity change, positive = activation",[3],-64.1% [at 11.4 µM] (inactive)
C=CCCC/C=C(/C)C(OCc1ccc(OC)cc1)C(CC/C=C(\C)C(N)=O)OC (stereo unspecified),Potency,[1],inactive
same,Potency,[2],3.98 µM (active)
same,"activity change, positive = activation",[3],-96.8% [at 11.4 µM] (inactive)
CC(=O)OC[C@@H]1O[C@@H](O/N=C2/C[C@@H](O)[C@@H](O)[C@@H]3[C@@H]4C(=O)N(C5CCCCC5)C(=O)[C@H]4CC[C@@H]23)[C@H](OC(C)=O)[C@H](OC(C)=O)[C@@H]1OC(C)=O,Potency,[1],inactive
CN(C(=O)OC(C)(C)C)[C@@H](Cc1ccc(O[S+](=O)([O-])c2cccc3cnccc23)cc1)C(=O)N1CCN(C(=O)OCc2ccccc2)CC1,"parasite growth, % of DMSO control",[5],5.7%
same,"parasite growth remaining, % of DMSO control (lower = more inhibition)",[6],6.02%
same,"parasite growth, % of control (lower = inhibition)",[7],18.5%
same,"growth, % of control",[8],8.16%
CCOC(=O)OCC1OC(CCc2ccccc2)CCC1Oc1ccc(OC)cc1 (stereo unspecified),Potency,[1],inactive
same,Potency,[2],3.98 µM (active)
same,"activity change, positive = activation",[3],-68.7% [at 11.4 µM] (inactive)
same,Potency,[4],inactive
COc1ccc(C#CC2C=CC(OC(C)=O)C(COC(C)=O)O2)cc1 (stereo unspecified),Potency,[1],inactive
same,Potency,[2],2.51 µM (active)
same,"activity change, negative = inhibition",[2],-3.53% [at 11.4 µM] (inactive)
same,"activity change, positive = activation",[3],-88.8% [at 11.4 µM] (inactive)
same,Potency,[4],inactive
same,Potency,[9],inactive
COC(=O)C1=C(C)N(Cc2ccccc2)C2=C(C(C)=O)C(c3ccccc3)[C@@](O)(C(=O)OC)C(=O)N2C1c1ccccc1 (stereo partly specified),Potency,[1],inactive
same,Potency,[2],3.98 µM (active)
same,"activity change, negative = inhibition",[2],-19% [at 11.4 µM] (inactive)
same,"activity change, positive = activation",[3],-79.4% [at 11.4 µM] (inactive)
same,Potency,[4],inactive
CC(=O)OC[C@@H]1O[C@@H](O/N=C2/C[C@@H](O)[C@@H](O)[C@@H]3[C@@H]4C(=O)N(C(C)(C)C)C(=O)[C@H]4CC[C@@H]23)[C@H](OC(C)=O)[C@H](OC(C)=O)[C@@H]1OC(C)=O,Potency,[1],inactive
C[C@H]1CCN(C(=O)CC#N)C[C@H]1N(C)c1ncnc2[nH]ccc12,"parasite growth, % of DMSO control",[5],69.9%
same,"parasite growth remaining, % of DMSO control (lower = more inhibition)",[6],98.8%
same,"parasite growth, % of control (lower = inhibition)",[7],51.2%
same,"growth, % of control",[8],114%
CC(=O)c1ccc(OC2C=CC(C#Cc3ccc(Br)cc3)OC2CO)cc1 (stereo unspecified),Potency,[1],inactive
same,Potency,[2],3.16 µM (active)
same,"activity change, positive = activation",[3],-77.6% [at 11.4 µM] (inactive)
same,Potency,[4],inactive
COC(=O)N(/C=C/c1ccc(OC)cc1)CCc1ccc(OC)c(OC)c1,Potency,[1],3.16 µM (active)
same,Potency,[2],3.98 µM (active)
same,"activity change, positive = activation",[3],-93.3% [at 11.4 µM] (inactive)
same,Potency,[4],inactive
same,Potency,[9],3.98 µM (active)
CCCCCCC#CC1C=CC(OC(=O)OCC)C(COC(=O)OCC)O1 (stereo unspecified),Potency,[1],inactive
same,Potency,[2],3.98 µM (active)
same,"activity change, positive = activation",[3],-78% [at 11.4 µM] (inactive)
same,Potency,[4],inactive
same,Potency,[9],2 µM (active)
